Test results taken from the supplement of paper PMC11732987, “Enantioselective OTUD7B fragment discovery through chemoproteomics screening and high-throughput optimisation” (Communications Chemistry, 2025).

Legend:
Test in all cases: log2 ratio of Biotin-Ahx-Ub-VS probe labelling (fragment/DMSO); higher = less target engagement (more negative = stronger competition), active = hit call of the paper (q ≤ 0.05, log2 ratio ≤ -1)
Conditions in all cases: compound concentration: 200 uM; treatment time: 3 h
OTUD6B = molecular target: T1, OTUD6B (UniProt Q8N6M0)
T1 sequence (whole entry): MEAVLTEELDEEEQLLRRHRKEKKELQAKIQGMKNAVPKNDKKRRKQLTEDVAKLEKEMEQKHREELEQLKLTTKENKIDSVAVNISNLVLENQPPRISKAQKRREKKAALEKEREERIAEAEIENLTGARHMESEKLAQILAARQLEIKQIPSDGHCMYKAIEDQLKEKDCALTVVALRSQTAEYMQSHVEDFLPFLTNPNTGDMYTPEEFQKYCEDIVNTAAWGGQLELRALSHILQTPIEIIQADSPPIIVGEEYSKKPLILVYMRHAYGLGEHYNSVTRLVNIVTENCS
Summary of the method: (§1)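 Global-median-normalised Spectronaut label-free quantities were compared by unpaired t-test, and values are average log2 ratios of fragment over vehicle. Only proteins with ≥2 unique peptides were used. HEK293T lysate (495 µg per sample) was treated in triplicate with fragment at 200 µM or vehicle for 3 h and then with Biotin-Ahx-Ub-VS at 0.5 µM final for 1 h. Labelled DUBs were then NeutrAvidin-enriched, digested with LysC and trypsin, and run by diaPASEF LC-MS/MS.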

OTUD7B = molecular target: T2, OTUD7B (UniProt Q6GQQ9)
T2 sequence (whole entry): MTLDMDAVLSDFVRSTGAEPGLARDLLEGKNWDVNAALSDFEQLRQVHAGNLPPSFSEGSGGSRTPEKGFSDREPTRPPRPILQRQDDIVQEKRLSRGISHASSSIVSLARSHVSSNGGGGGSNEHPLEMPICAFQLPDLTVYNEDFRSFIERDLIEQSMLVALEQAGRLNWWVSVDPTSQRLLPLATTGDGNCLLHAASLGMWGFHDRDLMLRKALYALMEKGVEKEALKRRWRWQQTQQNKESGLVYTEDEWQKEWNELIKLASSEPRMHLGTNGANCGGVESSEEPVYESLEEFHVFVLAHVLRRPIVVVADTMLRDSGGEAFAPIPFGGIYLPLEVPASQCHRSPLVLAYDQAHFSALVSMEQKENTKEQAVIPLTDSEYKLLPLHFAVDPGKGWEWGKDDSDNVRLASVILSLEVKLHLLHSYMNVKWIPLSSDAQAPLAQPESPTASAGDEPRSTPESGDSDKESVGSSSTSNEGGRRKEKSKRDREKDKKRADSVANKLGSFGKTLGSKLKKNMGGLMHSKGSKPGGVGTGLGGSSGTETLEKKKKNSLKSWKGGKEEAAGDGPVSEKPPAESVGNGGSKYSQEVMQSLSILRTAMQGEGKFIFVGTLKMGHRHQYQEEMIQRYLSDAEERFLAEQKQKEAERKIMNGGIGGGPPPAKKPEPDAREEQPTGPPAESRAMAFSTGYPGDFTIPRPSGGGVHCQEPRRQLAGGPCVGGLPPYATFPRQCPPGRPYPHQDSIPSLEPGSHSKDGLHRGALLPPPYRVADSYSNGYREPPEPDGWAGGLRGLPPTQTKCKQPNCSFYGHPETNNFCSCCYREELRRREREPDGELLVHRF
Summary of the method: as §1

PRPF8 = PRPF8 (UniProt Q6P2Q9)
Summary of the method: as §1

PSMD7 = molecular target: T3, PSMD7 (UniProt P51665)
T3 sequence (whole entry): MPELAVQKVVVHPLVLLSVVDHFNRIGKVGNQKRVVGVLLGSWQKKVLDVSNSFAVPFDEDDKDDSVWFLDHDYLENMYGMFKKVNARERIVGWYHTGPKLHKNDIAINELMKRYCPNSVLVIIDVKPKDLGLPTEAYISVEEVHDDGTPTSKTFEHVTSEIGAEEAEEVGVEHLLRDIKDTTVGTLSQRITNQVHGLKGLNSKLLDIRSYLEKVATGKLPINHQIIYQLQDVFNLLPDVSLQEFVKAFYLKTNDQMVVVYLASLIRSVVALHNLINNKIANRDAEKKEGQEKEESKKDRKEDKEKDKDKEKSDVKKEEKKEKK
Summary of the method: as §1

UCHL1 = UCHL1 (UniProt P09936)
UCHL1, sequence (P09936 whole entry, looked up): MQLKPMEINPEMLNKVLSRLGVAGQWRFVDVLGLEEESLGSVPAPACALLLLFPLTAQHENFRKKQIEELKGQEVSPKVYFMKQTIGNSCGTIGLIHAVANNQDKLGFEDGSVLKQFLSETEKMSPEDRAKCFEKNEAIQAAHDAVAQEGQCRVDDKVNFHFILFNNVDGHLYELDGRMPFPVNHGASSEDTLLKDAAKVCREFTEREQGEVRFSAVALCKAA
Summary of the method: as §1

UCHL3 = molecular target: T4, UCHL3 (UniProt P15374)
T4 sequence (whole entry): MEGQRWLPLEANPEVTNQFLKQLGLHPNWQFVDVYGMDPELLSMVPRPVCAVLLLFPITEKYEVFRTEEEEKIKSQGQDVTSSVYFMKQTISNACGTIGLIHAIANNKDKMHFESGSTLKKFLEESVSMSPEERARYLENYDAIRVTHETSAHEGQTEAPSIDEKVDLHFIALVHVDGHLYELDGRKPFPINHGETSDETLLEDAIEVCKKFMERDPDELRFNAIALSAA
Summary of the method: as §1

UCHL5 = molecular target: T5, UCHL5 (UniProt Q9Y5K5)
T5 sequence (whole entry): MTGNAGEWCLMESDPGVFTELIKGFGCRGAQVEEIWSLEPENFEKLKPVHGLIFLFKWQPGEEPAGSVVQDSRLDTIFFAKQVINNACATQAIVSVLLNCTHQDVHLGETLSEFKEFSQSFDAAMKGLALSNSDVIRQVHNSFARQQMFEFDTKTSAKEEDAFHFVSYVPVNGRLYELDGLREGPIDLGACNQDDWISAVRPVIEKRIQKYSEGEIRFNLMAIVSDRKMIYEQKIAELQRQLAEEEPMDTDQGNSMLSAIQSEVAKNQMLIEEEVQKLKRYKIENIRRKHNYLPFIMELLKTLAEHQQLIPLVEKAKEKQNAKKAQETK
Summary of the method: as §1

USP10 = USP10 (UniProt Q14694)
USP10, sequence (Q14694 whole entry): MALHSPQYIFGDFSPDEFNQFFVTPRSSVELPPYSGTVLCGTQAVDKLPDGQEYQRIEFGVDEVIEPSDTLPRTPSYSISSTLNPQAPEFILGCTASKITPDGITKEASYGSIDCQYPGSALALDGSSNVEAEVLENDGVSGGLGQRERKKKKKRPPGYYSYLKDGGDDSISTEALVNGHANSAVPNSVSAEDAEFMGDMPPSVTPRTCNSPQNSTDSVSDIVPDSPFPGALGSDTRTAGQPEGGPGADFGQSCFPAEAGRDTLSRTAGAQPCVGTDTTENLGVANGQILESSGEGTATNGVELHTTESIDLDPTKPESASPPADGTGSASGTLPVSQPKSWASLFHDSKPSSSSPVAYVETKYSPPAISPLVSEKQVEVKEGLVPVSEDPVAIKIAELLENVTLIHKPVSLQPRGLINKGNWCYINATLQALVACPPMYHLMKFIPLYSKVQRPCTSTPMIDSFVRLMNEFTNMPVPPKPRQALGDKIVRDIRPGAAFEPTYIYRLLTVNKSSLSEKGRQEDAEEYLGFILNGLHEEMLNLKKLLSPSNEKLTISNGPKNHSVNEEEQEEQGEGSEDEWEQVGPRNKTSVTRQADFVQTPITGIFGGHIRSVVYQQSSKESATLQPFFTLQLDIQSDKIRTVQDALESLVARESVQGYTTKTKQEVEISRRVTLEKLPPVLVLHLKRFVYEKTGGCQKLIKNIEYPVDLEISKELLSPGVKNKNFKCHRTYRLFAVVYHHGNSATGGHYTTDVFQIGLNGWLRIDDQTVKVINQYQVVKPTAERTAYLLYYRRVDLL
Summary of the method: as §1

USP15 = molecular target: T6, USP15 (UniProt Q9Y4E8)
T6 sequence (whole entry): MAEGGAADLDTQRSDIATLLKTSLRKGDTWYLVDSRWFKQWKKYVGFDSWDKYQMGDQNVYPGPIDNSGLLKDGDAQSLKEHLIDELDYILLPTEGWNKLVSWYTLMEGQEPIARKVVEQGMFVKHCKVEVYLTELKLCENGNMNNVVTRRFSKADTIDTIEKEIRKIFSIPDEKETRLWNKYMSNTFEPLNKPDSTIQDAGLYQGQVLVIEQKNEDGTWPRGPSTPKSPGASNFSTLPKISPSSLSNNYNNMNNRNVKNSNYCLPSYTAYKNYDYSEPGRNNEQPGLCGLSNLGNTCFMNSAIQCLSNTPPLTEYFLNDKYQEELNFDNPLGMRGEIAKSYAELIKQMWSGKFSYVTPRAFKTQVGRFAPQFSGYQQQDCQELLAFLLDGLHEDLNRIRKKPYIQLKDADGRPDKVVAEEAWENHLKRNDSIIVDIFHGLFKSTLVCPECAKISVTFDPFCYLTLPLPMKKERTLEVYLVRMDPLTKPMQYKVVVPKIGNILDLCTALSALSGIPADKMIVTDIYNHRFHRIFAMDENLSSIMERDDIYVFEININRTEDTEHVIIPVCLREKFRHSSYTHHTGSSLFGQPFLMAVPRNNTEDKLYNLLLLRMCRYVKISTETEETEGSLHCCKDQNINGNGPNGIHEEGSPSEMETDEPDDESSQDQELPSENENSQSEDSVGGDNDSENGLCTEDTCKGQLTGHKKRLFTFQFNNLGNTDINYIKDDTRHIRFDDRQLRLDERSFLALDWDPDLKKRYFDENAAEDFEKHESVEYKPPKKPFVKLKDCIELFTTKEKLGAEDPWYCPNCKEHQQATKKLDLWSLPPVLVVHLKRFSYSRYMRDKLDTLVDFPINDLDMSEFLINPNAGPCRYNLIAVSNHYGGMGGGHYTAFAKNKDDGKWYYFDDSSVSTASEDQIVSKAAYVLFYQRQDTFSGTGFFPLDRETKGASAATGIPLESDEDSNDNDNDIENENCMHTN
Summary of the method: as §1

Measured: log2 ratio of Biotin-Ahx-Ub-VS probe labelling

CC(NC(=O)CCl)c1csc(-c2ccccc2)n1.Cl (centres undefined)
active: OTUD7B -1.07 | UCHL1 -1.3
inactive: OTUD6B -0.597 | PRPF8 -0.0372 | PSMD7 -0.175 | UCHL3 -0.457 | UCHL5 -0.71 | USP10 -0.126 | USP15 -0.386
